# Measured values as given in the supplement of paper PMC10849652.
# Of roughly 8,800 targets only a part is listed; those with a hit were picked by preference. About 0.5% of all pairs of compound and target were hits. A number with no mark means an inactive call.
# How the values were obtained:
# Experiment in all cases: log2 fold change, soluble protein after heating vs DMSO (PISA); higher = thermal stabilisation; K562 lysate, 10 uM; active = over 0.2 and 3.5 SD of the protein, either way, in both replicates (recomputed)
# lapatinib = compound: CS(=O)(=O)CCNCc1ccc(-c2ccc3ncnc(Nc4ccc(OCc5cccc(F)c5)c(Cl)c4)c3c2)o1 [lapatinib]
# Summary of the method: (§1)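 Soluble protein was defined as the supernatant remaining after 21,000xg for 90 min, following pooling of heated aliquots and adjustment to 0.5% NP-40 at 4°C. Before that, crude K562 extract at 1 mg/mL protein in PBS pH 7.4 with 1 mM MgCl2 was treated with 10 μM compound for 30 min and heated for 3 min across 48°C-58°C. Quantification used TMTpro 16plex LC-MS/MS with channel sums equalised, and values are log-two fold changes in thermal stability relative to solvent controls from duplicates.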
# pictilisib = compound: CS(=O)(=O)N1CCN(Cc2cc3nc(-c4cccc5[nH]ncc45)nc(N4CCOCC4)c3s2)CC1 [pictilisib]
# Summary of the method: as §1
# crizotinib = compound: C[C@@H](Oc1cc(-c2cnn(C3CCNCC3)c2)cnc1N)c1c(Cl)ccc(F)c1Cl [crizotinib]
# Summary of the method: as §1
# [1] = compound: C[C@H](C1=CC=C(C=C1)C(=O)NC2=C3C=CNC3=NC=C2)N
# Summary of the method: as §1
# duvelisib = compound: C[C@H](Nc1ncnc2nc[nH]c12)c1cc2cccc(Cl)c2c(=O)n1-c1ccccc1 [duvelisib]
# Summary of the method: as §1
# gandotinib = compound: Cc1cc(Nc2cc(CN3CCOCC3)c3nc(C)c(Cc4ccc(Cl)cc4F)n3n2)n[nH]1 [gandotinib]
# Summary of the method: as §1
# tozasertib = compound: Cc1cc(Nc2cc(N3CCN(C)CC3)nc(Sc3ccc(NC(=O)C4CC4)cc3)n2)n[nH]1 [tozasertib]
# Summary of the method: as §1
# doramapimod = compound: Cc1ccc(-n2nc(C(C)(C)C)cc2NC(=O)Nc2ccc(OCCN3CCOCC3)c3ccccc23)cc1 [doramapimod]
# Summary of the method: as §1
# bafetinib = compound: Cc1ccc(NC(=O)c2ccc(CN3CC[C@H](N(C)C)C3)c(C(F)(F)F)c2)cc1Nc1nccc(-c2cncnc2)n1 [bafetinib]
# Summary of the method: as §1
# [2] = compound: Cc1cccc(CC(=O)N2CCc3c2ccc(-c2cn(C)c4ncnc(N)c24)c3F)n1
# Summary of the method: as §1
# nilotinib = compound: Cc1cn(-c2cc(NC(=O)c3ccc(C)c(Nc4nccc(-c5cccnc5)n4)c3)cc(C(F)(F)F)c2)cn1 [nilotinib]
# Summary of the method: as §1
# [3] = compound: Cc1nc(Nc2n[nH]c3c2CN(C(=O)N[C@H](CN(C)C)c2ccccc2)C3(C)C)c2sccc2n1
# Summary of the method: as §1
# dasatinib = compound: Cc1nc(Nc2ncc(C(=O)Nc3c(C)cccc3Cl)s2)cc(N2CCN(CCO)CC2)n1 [dasatinib]
# Summary of the method: as §1
# [4] = compound: Cc1ncc(-c2ccnc(Nc3ccc(S(C)(=O)=O)cc3)n2)n1C(C)C
# Summary of the method: as §1
# [5] = compound: Cn1cc(-c2ccc3c(c2)CCN3C(=O)Cc2cccc(C(F)(F)F)c2)c2c(N)ncnc21
# Summary of the method: as §1
# quisinostat = compound: Cn1cc(CNCC2CCN(c3ncc(C(=O)NO)cn3)CC2)c2ccccc21 [quisinostat]
# Summary of the method: as §1
# tipifarnib = compound: Cn1cncc1[C@@](N)(c1ccc(Cl)cc1)c1ccc2c(c1)c(-c1cccc(Cl)c1)cc(=O)n2C [tipifarnib]
# Summary of the method: as §1
# [6] = compound: NC(=O)Nc1cc(-c2cccc(F)c2)sc1C(=O)N[C@H]1CCCNC1
# Summary of the method: as §1
# [7] = compound: NC(=O)c1cnc(N[C@@H]2CCCC[C@@H]2N)nc1Nc1cccc(-n2nccn2)c1
# Summary of the method: as §1
# [8] = compound: NC1(c2ccc(-c3nc4ccn5c(=O)[nH]nc5c4cc3-c3ccccc3)cc2)CCC1
# Summary of the method: as §1
# Sequence of UniProt Q06547 (Q06547 whole entry, looked up): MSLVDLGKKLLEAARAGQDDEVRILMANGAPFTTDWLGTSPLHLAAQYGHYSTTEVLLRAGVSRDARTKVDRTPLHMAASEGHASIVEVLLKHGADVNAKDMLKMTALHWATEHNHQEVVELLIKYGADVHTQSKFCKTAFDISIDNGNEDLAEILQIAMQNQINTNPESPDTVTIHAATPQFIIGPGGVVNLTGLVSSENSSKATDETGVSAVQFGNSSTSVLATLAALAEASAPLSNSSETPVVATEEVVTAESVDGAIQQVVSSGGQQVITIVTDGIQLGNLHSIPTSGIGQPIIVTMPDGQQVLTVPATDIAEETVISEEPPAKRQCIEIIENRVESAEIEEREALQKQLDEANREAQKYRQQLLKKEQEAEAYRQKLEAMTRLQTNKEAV
# Sequence of UniProt Q15717 (Q15717 whole entry, looked up): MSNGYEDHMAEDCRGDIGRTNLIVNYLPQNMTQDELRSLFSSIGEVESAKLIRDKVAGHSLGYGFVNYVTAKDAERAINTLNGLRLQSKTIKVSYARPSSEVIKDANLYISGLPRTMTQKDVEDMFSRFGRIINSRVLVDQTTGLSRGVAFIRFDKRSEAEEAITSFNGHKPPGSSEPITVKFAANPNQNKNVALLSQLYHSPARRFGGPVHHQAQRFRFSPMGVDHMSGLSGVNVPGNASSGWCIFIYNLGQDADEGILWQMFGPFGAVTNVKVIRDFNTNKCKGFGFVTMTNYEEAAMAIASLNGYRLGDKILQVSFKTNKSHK
# Sequence of UniProt Q92538 (Q92538 whole entry, looked up): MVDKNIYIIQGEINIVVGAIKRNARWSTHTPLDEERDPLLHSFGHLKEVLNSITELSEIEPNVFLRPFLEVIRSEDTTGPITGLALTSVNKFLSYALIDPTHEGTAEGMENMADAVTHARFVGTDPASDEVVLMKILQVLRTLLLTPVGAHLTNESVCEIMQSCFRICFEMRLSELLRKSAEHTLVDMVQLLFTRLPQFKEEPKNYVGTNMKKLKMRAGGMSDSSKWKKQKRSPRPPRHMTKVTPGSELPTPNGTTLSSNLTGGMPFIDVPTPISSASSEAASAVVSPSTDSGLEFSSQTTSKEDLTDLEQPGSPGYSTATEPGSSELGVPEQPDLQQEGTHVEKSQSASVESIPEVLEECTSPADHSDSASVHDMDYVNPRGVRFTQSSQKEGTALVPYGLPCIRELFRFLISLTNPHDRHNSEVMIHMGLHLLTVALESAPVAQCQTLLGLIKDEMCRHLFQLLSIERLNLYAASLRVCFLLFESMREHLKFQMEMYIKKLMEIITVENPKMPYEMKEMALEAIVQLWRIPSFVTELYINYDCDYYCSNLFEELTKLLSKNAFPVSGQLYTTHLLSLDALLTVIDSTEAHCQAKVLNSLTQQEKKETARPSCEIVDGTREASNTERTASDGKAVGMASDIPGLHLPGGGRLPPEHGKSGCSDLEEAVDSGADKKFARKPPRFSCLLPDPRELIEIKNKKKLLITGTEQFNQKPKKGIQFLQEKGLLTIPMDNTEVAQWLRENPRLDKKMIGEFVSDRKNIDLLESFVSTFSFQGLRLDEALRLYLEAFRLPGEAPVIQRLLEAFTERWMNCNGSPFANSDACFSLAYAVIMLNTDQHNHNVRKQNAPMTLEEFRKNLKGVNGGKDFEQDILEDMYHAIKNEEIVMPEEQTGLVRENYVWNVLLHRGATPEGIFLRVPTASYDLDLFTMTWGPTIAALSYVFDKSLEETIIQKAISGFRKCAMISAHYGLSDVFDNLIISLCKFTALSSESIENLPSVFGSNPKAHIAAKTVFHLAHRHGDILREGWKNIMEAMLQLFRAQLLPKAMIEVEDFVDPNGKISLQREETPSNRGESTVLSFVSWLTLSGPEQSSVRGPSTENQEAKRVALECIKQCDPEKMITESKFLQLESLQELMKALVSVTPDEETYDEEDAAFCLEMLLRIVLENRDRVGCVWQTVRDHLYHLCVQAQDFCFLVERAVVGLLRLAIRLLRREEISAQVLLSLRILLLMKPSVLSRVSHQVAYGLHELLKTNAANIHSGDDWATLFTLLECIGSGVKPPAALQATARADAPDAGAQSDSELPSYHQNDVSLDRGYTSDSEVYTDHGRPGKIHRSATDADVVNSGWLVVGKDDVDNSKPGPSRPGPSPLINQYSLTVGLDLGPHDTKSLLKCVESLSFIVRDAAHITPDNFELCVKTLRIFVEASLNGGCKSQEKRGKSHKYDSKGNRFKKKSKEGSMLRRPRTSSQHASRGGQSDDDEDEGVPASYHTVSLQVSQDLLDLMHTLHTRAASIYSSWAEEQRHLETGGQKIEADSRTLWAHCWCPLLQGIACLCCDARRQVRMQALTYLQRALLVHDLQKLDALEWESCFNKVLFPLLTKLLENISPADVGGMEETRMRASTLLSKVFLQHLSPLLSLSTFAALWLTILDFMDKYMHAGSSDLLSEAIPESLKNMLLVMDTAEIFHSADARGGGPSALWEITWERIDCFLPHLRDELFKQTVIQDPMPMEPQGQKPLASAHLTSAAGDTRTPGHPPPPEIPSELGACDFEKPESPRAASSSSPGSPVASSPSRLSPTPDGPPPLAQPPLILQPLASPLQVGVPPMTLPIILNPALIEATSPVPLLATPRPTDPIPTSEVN
# Sequence of UniProt P26378 (P26378 whole entry, looked up): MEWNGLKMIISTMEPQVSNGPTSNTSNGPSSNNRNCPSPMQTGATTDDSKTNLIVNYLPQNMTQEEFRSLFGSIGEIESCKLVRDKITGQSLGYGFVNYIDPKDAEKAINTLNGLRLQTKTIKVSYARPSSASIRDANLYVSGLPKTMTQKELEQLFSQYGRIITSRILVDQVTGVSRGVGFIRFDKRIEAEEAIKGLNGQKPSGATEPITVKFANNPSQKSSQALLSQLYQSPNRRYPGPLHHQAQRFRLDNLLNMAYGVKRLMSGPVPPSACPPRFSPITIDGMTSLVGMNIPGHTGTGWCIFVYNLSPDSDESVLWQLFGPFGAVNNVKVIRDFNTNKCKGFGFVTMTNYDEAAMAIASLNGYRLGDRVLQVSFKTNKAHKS
# Sequence of UniProt Q8NEZ5 (Q8NEZ5 whole entry, looked up): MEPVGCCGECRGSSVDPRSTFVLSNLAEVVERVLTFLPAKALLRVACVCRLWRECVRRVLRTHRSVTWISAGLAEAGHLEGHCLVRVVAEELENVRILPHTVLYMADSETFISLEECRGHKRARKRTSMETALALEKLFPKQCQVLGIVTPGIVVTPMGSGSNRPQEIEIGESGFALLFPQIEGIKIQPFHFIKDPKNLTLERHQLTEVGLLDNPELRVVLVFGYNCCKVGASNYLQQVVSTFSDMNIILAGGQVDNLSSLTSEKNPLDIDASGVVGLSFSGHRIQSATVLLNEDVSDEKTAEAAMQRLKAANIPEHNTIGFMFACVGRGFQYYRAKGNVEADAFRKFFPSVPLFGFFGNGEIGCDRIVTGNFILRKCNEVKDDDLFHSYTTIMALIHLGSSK
# Sequence of UniProt P09104 (P09104 whole entry, looked up): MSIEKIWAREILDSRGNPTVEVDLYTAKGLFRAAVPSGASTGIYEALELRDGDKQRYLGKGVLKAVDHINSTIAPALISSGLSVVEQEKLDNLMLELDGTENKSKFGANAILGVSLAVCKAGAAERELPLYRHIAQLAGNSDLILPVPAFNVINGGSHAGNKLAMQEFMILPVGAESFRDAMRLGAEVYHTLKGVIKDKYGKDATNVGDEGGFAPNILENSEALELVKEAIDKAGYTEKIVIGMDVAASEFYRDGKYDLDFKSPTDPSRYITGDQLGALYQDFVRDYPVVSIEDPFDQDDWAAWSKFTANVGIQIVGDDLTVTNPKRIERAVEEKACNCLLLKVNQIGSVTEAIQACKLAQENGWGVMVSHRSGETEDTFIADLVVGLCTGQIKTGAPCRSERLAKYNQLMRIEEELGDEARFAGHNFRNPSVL
# Sequence of UniProt Q9H6S3 (Q9H6S3 whole entry, looked up): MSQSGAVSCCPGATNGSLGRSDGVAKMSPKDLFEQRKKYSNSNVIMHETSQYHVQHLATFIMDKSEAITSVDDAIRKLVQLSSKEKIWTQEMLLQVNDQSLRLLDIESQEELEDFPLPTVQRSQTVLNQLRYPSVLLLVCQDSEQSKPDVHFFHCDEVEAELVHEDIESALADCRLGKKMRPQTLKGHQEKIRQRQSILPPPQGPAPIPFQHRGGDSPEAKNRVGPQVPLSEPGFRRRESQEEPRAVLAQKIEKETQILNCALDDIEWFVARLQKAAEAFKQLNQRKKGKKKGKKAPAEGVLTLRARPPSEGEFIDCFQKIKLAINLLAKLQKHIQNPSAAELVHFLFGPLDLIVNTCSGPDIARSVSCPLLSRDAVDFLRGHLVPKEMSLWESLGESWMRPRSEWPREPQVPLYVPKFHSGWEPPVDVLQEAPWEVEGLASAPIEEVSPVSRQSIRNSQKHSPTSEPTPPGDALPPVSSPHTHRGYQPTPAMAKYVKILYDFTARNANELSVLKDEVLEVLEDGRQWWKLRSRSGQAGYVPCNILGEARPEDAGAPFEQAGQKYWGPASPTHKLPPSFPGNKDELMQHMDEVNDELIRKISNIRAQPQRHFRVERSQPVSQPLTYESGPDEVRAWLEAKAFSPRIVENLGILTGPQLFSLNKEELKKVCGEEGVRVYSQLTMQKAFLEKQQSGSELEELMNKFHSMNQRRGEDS
# Sequence of UniProt Q9Y6B2 (Q9Y6B2 whole entry, looked up): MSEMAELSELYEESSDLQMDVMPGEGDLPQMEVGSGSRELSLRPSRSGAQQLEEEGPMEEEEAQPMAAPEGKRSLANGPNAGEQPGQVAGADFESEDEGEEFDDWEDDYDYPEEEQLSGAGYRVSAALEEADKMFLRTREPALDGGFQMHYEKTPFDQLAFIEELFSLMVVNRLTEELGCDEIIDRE
# Sequence of UniProt P28676 (P28676 whole entry, looked up): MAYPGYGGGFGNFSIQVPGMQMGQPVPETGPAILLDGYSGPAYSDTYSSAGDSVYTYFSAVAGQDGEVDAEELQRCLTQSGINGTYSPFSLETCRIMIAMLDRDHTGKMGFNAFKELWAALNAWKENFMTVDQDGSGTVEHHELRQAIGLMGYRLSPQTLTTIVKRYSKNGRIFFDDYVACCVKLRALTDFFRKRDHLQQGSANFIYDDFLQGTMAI
Target,log2 fold change (lapatinib),log2 fold change (pictilisib),log2 fold change (crizotinib),log2 fold change [1],log2 fold change (duvelisib),log2 fold change (gandotinib),log2 fold change (tozasertib),log2 fold change (doramapimod),log2 fold change (bafetinib),log2 fold change [2],log2 fold change (nilotinib),log2 fold change [3],log2 fold change (dasatinib),log2 fold change [4],log2 fold change [5],log2 fold change (quisinostat),log2 fold change (tipifarnib),log2 fold change [6],log2 fold change [7],log2 fold change [8]
"EEF1A1, A0A087WVQ9",0.028,-0.038,-0.02,0.07,-0.021,0.017,-0.08,-0.069,0.068,-0.129,0.124,0.012,0.006,0.044,0.002,-0.025,-0.001,0.024,0.013,0.016
GABPB1 isoform 3 (UniProt Q06547),-0.057,-0.086,0.001,-0.007,0.068,0,-0.001,-0.029,-0.149,0.043,–,–,-0.086,–,0.034,-0.017,–,-0.012,-0.037,-0.016
ENO2 (UniProt P09104),0.01,0.012,-0.009,-0.358 (active),0.04,0.214,-0.111,-0.012,-0.014,0.264 (active),0.006,0.017,0.036,0.025,0,-0.03,-0.021,0.001,-0.043,0.003
GALK1 isoform 2 (UniProt P51570),-0.002,-0.02,-0.015,0.092,-0.028,-0.098,0.03,0.039,-0.007,-0.013,0.01,-0.018,-0.024,-0.014,0.03,-0.051,0.002,0.04,-0.033,-0.006
GBF1 (UniProt Q92538),-0.015,-0.023,-0.064,-0.026,-0.002,-0.108,0.014,-0.006,-0.043,0.049,-0.021,0.02,-0.088,0.027,0.021,-0.04,-0.003,0.054,0.018,-0.034
ELAVL1 isoform 2 (UniProt Q15717),0.031,-0.002,-0.037,0.055,0.001,-0.067,-0.047,0.007,-0.004,-0.026,-0.035,-0.014,-0.029,-0.009,0.037,-0.079,0.003,0.034,0.008,0.03
ERBIN isoform 8 (UniProt Q96RT1),-0.011,0.012,-0.026,-0.056,0.005,0.012,-0.013,0.02,-0.002,0.029,0.012,-0.027,0.051,-0.015,0.018,-0.029,-0.005,0.018,0,0.001
EPS8L2 (UniProt Q9H6S3),0.044,-0.03,-0.012,-0.068,-0.086,0.061,-0.258,-0.046,-0.101,0.207,-0.011,0.05,0.051,-0.121,0.053,0.013,0.013,0.058,-0.01,0.013
EPN2 (UniProt O95208),-0.007,-0.037,-0.009,-0.407 (active),0.055,0.165,-0.036,0.065,-0.027,0.093,-0.001,0.01,-0.011,0.017,0.054,-0.016,-0.07,0.021,0.01,-0.016
EIF2D (UniProt P41214),-0.002,-0.014,-0.067,0.024,0.022,-0.084,0.029,0.032,-0.063,-0.01,-0.034,0.028,-0.027,-0.009,0.002,-0.064,0.024,0.04,0.008,-0.041
FBXO22 (UniProt Q8NEZ5),-0.035,-0.027,-0.035,0.035,-0.012,-0.03,0,0.034,-0.049,-0.039,0.005,0.021,-0.028,-0.036,0.025,-0.047,0.034,0.012,-0.007,-0.016
FAM111A (UniProt Q96PZ2),0.223,–,-0.01,–,0.03,–,-0.02,-0.163,–,–,–,–,-0.097,–,0.015,0.18,–,0.039,0.035,-0.037
EID1 (UniProt Q9Y6B2),–,–,–,-0.02,0.604 (active),0.108,-0.043,–,–,0.069,0.067,0.085,-0.306,0.05,0.32,–,0.021,–,–,0.133
FOXL2 (UniProt P58012),-0.25,0.091,–,–,0.094,–,-0.092,–,-0.703 (active),–,–,–,0.023,–,-0.013,–,–,–,-0.15,0.076
EXO5 (UniProt Q9H790),–,-0.43 (active),-0.113,–,–,–,–,0.061,-0.261,–,–,–,–,–,–,-0.082,–,-0.071,–,0.08
ELAVL4 (UniProt P26378),-0.017,–,-0.065,-0.064,0.03,-0.034,0.05,0.035,–,-0.061,-0.07,-0.062,0.006,0.092,0.039,-0.07,-0.06,0.07,0.01,0.024
"FBRSL1, A0A3B3IRR3",–,-0.064,0.086,-0.114,0.035,0.032,-0.105,-0.161,-0.089,0.146,0.034,0.022,0.01,0.013,-0.042,0.031,-0.073,0.029,–,0.066
EPN2 (UniProt I3L356),0.014,-0.054,–,-0.361,–,0.081,–,–,0.031,0.146,-0.248,0.062,–,-0.291,–,–,0.238,–,0.021,–
GCA (UniProt P28676),0.016,–,–,-0.091,–,-0.073,–,–,–,0.057,0.071,-0.11,–,0.096,–,–,-0.141,–,-0.118,-0.017
